Where a name gives a salt, the structure may show the parent alone.

PARP1 L713F-nLuc biosensor (HCT116), sequence (P09874 whole entry L713F, looked up): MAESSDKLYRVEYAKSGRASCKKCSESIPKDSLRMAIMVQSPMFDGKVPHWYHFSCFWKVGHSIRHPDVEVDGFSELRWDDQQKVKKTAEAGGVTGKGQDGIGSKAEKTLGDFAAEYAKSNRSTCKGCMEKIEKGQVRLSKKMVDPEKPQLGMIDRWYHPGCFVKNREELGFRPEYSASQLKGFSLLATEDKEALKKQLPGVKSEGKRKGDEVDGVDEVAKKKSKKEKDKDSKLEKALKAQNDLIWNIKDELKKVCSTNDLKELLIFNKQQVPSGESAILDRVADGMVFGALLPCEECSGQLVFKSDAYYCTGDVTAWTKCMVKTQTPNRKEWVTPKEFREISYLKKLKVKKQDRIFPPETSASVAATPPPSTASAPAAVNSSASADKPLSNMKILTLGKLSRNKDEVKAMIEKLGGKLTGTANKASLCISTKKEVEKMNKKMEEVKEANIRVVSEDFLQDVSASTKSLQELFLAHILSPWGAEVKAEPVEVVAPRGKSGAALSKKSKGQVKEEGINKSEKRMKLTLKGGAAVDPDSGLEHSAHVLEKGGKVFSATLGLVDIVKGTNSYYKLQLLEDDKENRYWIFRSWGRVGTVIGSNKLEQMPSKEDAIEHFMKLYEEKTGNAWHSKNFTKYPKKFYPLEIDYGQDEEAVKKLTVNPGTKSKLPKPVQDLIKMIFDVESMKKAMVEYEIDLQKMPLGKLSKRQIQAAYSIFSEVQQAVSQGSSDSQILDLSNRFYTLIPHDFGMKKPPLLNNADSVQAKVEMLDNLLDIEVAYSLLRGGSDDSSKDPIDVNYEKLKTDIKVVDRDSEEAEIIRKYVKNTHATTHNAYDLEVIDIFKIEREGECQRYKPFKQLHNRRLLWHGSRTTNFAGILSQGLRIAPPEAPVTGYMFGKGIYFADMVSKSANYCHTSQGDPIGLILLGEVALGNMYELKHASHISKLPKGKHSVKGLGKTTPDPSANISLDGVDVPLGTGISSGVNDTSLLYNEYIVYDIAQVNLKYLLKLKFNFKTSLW

This experiment concerns the target PARP1 L713F-nLuc biosensor (HCT116) (UniProt P09874). In words: PARP1 L713F-nLuc/akaLuc ratio relative to DMSO control (biosensor stabilization) (fold change); higher = more PARP1 biosensor stabilization (target engagement / stabilizer), active = hit call of the paper. As to conditions: stock concentration (mM; final µM = stock mM x 1): 10; 24 h;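 active = log2 fold change beyond 2 SD from the library mean after excluding viability outliers; inactive = within 2 SD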.
Regarding `CC(CCc1ccccn1)(CCc1ccccn1)C(=O)c1ccccc1`, the “PARP1 L713F-nLuc/akaLuc ratio” value is 1.27 (inactive).

Turning to `C=CC(=O)Nc1cccc(Nc2nc(Nc3ccc(OCCOC)cc3)ncc2F)c1` [Spebrutinib (CC-292, AVL-292)], the “PARP1 L713F-nLuc/akaLuc ratio” value was 0.464 (inactive).

`COc1nc(N)nc2c1ncn2[C@@H]1O[C@H](CO)[C@@H](O)[C@@H]1O` [Nelarabine]: the “PARP1 L713F-nLuc/akaLuc ratio” value was 1.15 (inactive).

With `COc1ccc(-c2c(-c3ccc(C#N)c(F)c3)nc(N3CCC(N)CC3)n(C)c2=O)cc1F` [Pulrodemstat (benzenesulfonate)], the “PARP1 L713F-nLuc/akaLuc ratio” value is 1.26 (inactive).

With `O=C(O)C1=CC(=C(c2ccc(O)c(C(=O)O)c2)c2ccc(O)c(C(=O)O)c2)C=CC1=O` [Aurintricarboxylic acid], the “PARP1 L713F-nLuc/akaLuc ratio” value was 0.68 (inactive).

As to `CCOC(=O)CCNc1cc(N2CCc3ccccc3CC2)nc(-c2ccccn2)n1`, the “PARP1 L713F-nLuc/akaLuc ratio” value was 0.586 (inactive).

Regarding `O=C1NC(=O)[C@@H](c2cn3c4c(cccc24)CCC3)[C@@H]1c1c[nH]c2ccccc12` [Tivantinib (ARQ 197)], the “PARP1 L713F-nLuc/akaLuc ratio” value was 0.773 (inactive).

`COc1cc2ccc(=O)oc2cc1O[C@@H]1O[C@H](CO)[C@@H](O)[C@H](O)[C@H]1O` [Scopolin]: the “PARP1 L713F-nLuc/akaLuc ratio” value was 1.04 (inactive).

For the compound `CN(C)[C@H]1CN(C2CCc3cccc(F)c32)C[C@@H]1c1ccc(N2CCN(S(C)(=O)=O)CC2)cc1` (some centres not stated), the “PARP1 L713F-nLuc/akaLuc ratio” value is 4.18 (active).

Turning to `O=C(Nc1ccccc1-c1cn2c(CN3CC[C@@H](O)C3)csc2n1)c1ccc2ccccc2c1`, the “PARP1 L713F-nLuc/akaLuc ratio” value is 0.641 (inactive).

As to `O=C(c1cccc(Cl)c1F)N1CCN(Cc2cccc(Nc3nccs3)n2)CC1`, the “PARP1 L713F-nLuc/akaLuc ratio” value is 1.61 (inactive).

As to `Cc1cc(Cl)ccc1OCCCC(=O)NO` [Droxinostat], the “PARP1 L713F-nLuc/akaLuc ratio” value was 2.78 (active).

Take `O=C(c1cc(Cn2c(=O)[nH]c(=O)c3c(F)cccc32)ccc1F)N1CCN(c2ncccn2)CC1` [Senaparib]: the “PARP1 L713F-nLuc/akaLuc ratio” value was 3.98 (active).

With `Nc1nc(=O)n([C@H]2C[C@H](O)[C@@H](CO)O2)cc1F` [5-Fluoro-2'-deoxycytidine], the “PARP1 L713F-nLuc/akaLuc ratio” value is 0.559 (inactive).

Regarding `Cc1nn2c([nH]c(=O)c3cccnc32)c1C#N`, the “PARP1 L713F-nLuc/akaLuc ratio” value was 0.851 (inactive).

As for `CC(=O)N(O)CCCCCNC(=O)CCC(=O)N(O)CCCCCNC(=O)CCC(=O)N(O)CCCCCN` [Deferoxamine mesylate], the “PARP1 L713F-nLuc/akaLuc ratio” value is 0.984 (inactive).

As for `NC(=O)c1ccc[n+]([C@@H]2O[C@H](CO)[C@@H](O)[C@H]2O)c1` [Nicotinamide riboside (chloride)], the “PARP1 L713F-nLuc/akaLuc ratio” value was 1.17 (inactive).

These data come from the supplement of paper PMC11624193, “Coupling cellular drug-target engagement to downstream pharmacology with CeTEAM” (Nature Communications, 2024).
